# PrPC surface inh: inhibitors of human cell surface prion protein PrPC. TR-FRET read-out. actives 0.43% (n = 370,000). inhibition, % at 13.8 µM. P04156; in the data active means inhibition above about 24%
# FBA Mtb inh: Mtb fructose-bisphosphate aldolase inhibition; P9WQA3; purified M. tuberculosis FBA, fluorescence read-out; inhibition, % at 1 µM; actives 2.3% (n = 360,000); AID 588726
# Target sequence (P9WQA3 whole entry, looked up): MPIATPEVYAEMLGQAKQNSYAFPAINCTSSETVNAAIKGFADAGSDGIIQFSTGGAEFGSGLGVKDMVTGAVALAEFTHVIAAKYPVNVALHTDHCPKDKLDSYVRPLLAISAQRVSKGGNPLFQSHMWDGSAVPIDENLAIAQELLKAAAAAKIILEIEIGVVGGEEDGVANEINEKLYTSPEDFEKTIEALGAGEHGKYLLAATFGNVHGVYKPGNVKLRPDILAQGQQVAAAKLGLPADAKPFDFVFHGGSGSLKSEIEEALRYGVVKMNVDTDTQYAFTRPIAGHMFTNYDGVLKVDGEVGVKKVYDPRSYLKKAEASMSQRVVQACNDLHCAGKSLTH
# GDH-TPI counter-1: counter-screen for M. tuberculosis FBA inhibitors: GDH-TPI coupled enzymes | GDH-TPI coupled enzyme counterscreen, NADH absorbance | inhibition, % at 4.8 µM | actives 1.2% (n = 360,000) | AID 588335; in the data active means inhibition above about 30%
# Mtb hypoxia inh: reduces hypoxia-regulated biosensor signal in M. tuberculosis. actives 0.1% (n = 300,000). fluorescence inhibition, % (concentration not given with the values). M. tuberculosis hypoxia-regulated fluorescent reporter, fluorescence; in the data active means fluorescence inhibition mostly above about 23%, no sharp cut-off; inactive means mostly below about 17%
# Y pestis TopoI: inhibitors of Yersinia pestis topoisomerase I; Y. pestis Topo-I cleavage product accumulation, plate reader; activity, % at 10 µM; actives 0.064% (n = 360,000); in the data active means activity above about 50%, passing the limit was not always enough
# PrP 5UTR inh: inhibition of PrP 5' UTR reporter expression; cell-based PrP 5' UTR mRNA reporter, plate reader; inhibition, % (test concentration not listed); actives 0.35% (n = 340,000); in the data active means inhibition above about 52%
# Mtb FBA confirm: confirmation of M. tuberculosis fructose-bisphosphate aldolase inhibitors; shares compounds with FBA Mtb inh; purified M. tuberculosis FBA, fluorescence read-out; inhibition, % at 1 µM; actives 78% (n = 5,600)
# GDH-TPI counter-2: counter-screen for M. tuberculosis FBA inhibitors: GDH-TPI coupled enzyme inhibition | shares compounds with FBA Mtb inh | GDH-TPI coupled enzyme counterscreen, fluorescence | inhibition, % at 1 µM | actives 81% (n = 5,600); in the data active means inhibition above about 10%
# A number is an active result; – = inactive; · = no result shown; + = active, no number. Hits are enriched below; roughly 3.8% of the tested compounds scored in any of these assays. Unless noted, no stated cut-off is given here; in the data, active means inhibition above about 27%; inactive means the rest.
SMILES,PrPC surface inh,FBA Mtb inh,GDH-TPI counter-1,Mtb hypoxia inh,Y pestis TopoI,PrP 5UTR inh,Mtb FBA confirm,GDH-TPI counter-2
CC(C)(NC(=O)c1cc(Cl)c2ccccc2c1O)C(=O)O,–,56,–,–,–,·,66,57
CC(C)CC(CO)N1CCN(Cc2ccccc2)CCC1=O (stereo unspecified),·,·,·,–,·,·,·,·
O=c1c2ccccc2c(/C=N/c2nnc(Cc3ccccc3)s2)c(O)n1-c1ccc(Cl)cn1,–,–,–,·,–,–,·,·
O=c1c2ccccc2oc2ccc(NCCCN3CCOCC3)cc12,–,–,–,–,–,–,·,·
COc1ccc(Nc2oc(-c3ccc(OC)cc3)nc2C#N)cc1,–,–,–,–,–,–,·,·
COc1cccc(-c2cc(C(=O)NCc3ccco3)no2)c1,–,–,–,–,–,–,·,·
Cc1c(OCC(=O)OC(C)(C)C)ccc2c3c(c(=O)oc12)CCC3,–,–,–,·,–,–,·,·
CC(=O)OC(C(=O)NCc1ccc2c(c1)OCO2)c1ccccc1Cl (stereo unspecified),–,105,–,·,–,–,120,92
Cc1cc(/C=C2\NC(=O)NC2=O)c(C)n1-c1ccc(N2CCOCC2)cc1,–,–,–,–,–,–,·,·
O=C1NC(Cc2ccccc2)COC(=O)C(Cc2ccc(F)cc2)CC=CCC1CC(=O)N(CCO)Cc1ccccc1 (stereo unspecified),·,·,·,–,·,·,·,·
CCc1nc2ccccc2c(=O)n1NCCc1ccccc1,–,–,–,–,–,–,·,·
C/C(=N\NC(=O)c1nnn(-c2nonc2N)c1COc1ccc(F)cc1)c1ccc(Cl)cc1,–,28.6,–,·,–,–,+,+
CCc1cc(=O)oc2cc(C)cc(OCC(=O)NCc3cccnc3)c12,–,72,–,–,–,–,+,+
CCCc1cc(N2CCN(C(=O)c3ccco3)CC2)n2c(nc3ccccc32)c1C#N,–,32,–,–,–,–,100,84
CC1CN(C(C)CO)C(=O)Cc2cc(NC(=O)Nc3cccc4ccccc34)ccc2OC1CN(C)Cc1ccc(C(F)(F)F)cc1 (stereo unspecified),·,·,·,–,·,·,·,·
N=C(N)n1c(N)nc2ccccc2c1=O,–,59,–,–,–,–,–,11
O=C(c1cc2c(s1)CCCC2)N1CCN(c2ccccc2)CC1,–,34,–,–,–,–,84,67
CN(C)C(=O)COc1ccc2ccc(=O)oc2c1,–,–,–,–,–,–,·,·
CCOC(=O)Nc1ccc2c3c(cccc13)-c1ccccc1-2,–,57,–,–,–,–,70,61
O=c1[nH]c(-c2ccc(O)cc2)nc2scc(-c3cccs3)c12,–,34.9,–,–,–,–,·,+
O=C(CC(=O)NN=Cc1ccc([N+](=O)[O-])cc1)NCCc1ccccc1,·,·,·,–,·,·,·,·
COc1ccc(-c2ccc3nnc(SCC(=O)N4CCCC4)n3n2)cc1,–,27,–,–,–,–,189,160
COc1ccc2nc(-c3ccc(F)cc3)sc2c1,–,98,–,–,–,–,+,+
O=C1/C(=C/c2ccncc2)SC(=S)N1Nc1ccccc1,–,–,–,–,–,·,·,·
COc1ccc(C(=O)NN=C(C)c2ccc(NC(=O)Cc3ccccc3)cc2)c(OC)c1,·,·,·,–,·,·,·,·
COc1ccc(-c2nc3ncccn3c2Br)cc1,–,49.1,–,·,–,–,+,186.5
N#Cc1ccc(OCC(=O)NNC(=O)C2CCCCC2)cc1,–,30,–,·,–,–,–,–
COc1cccc(C(=O)NN=c2sc3ccccc3n2C)c1,·,·,·,–,·,·,·,·
COc1ccc(NN=C(C(N)=O)C2=NC(C)(C)Cc3ccccc32)cc1,·,·,·,–,·,·,·,·
COCCCNC(=O)/C(C#N)=C/c1c(N2CCN(c3cccc(Cl)c3)CC2)nc2c(C)cccn2c1=O,–,54,–,–,–,–,146,120

# Screening results from PubChem.
